In the library only some 4% were active in any assay of this set; here they are far more common.
LMP1 NFkB inh = EBV LMP1-driven NF-kappaB luciferase reporter inhibitors, primary screen, cell-based, luminescence, single point | actives 0.69% (n = 350,000) | LMP1-induced NF-kappaB luciferase reporter cells | inhibition, % at 12.5 µM; in the data active = inhibition above about 41%; inconclusive = no clear call, values can overlap the other calls
MITF act = activators of MITF-driven TRPM1 promoter reporter, primary screen, cell-based, SK-MEL-5, luciferase, single point; SK-MEL-5 TRPM1-promoter luciferase, 24 h; % of positive control, neutral wells = 0; activation, % at 12.5 µM; actives 0.75% (n = 300,000);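 active = mean activation of at least 80% with every replicate also reaching 80%; inconclusive = mean reaches 80% but some replicate falls short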
Wnt bcat act = Wnt/beta-catenin pathway activators, primary screen, cell-based, plate reader, single point; Wnt/beta-catenin reporter cell assay, activator; activation, % at 9.35 µM; actives 1.2% (n = 300,000); in the data active = activation above about 30%, passing the limit was not always enough; inconclusive = no clear call, values can overlap the other calls
esBAF inh = Bmi1 luciferase reporter increase in mESCs, primary screen, esBAF inhibitor project, mouse ES cells, Bmi1 luciferase knock-in, single point | 24 h; 100% = twice the neutral-well signal | reporter increase, % at 12.5 µM | actives 2% (n = 350,000); in the data active = activation above about 40%; inconclusive = no clear call, values can overlap the other calls;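 also: a rise in the Bmi1 reporter signal indicates esBAF inhibition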
C2C12 statin = suppressors of statin myotoxicity in C2C12 myotubes, primary screen, cell-based, single point, plate reader; AID 602340, 2012; actives 0.78% (n = 330,000); rescue of ATP level, % at 7.49 µM; C2C12 myotubes + simvastatin, ATP luminescence, 48 h; scaled: DMSO 0, geranylgeraniol control 100;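 active = mean ATP rescue above about 67%, or every replicate alone reaching that limit, limit read from the data, passing the limit was not always enough; inconclusive = no clear call, values can overlap the other calls; inactive = mean under the limit and some replicate under it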;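 also: myotubes were challenged with 10 µM simvastatin during compound exposure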
TRPM1 prom inh = inhibitors of MITF-dependent TRPM1 promoter reporter, primary screen, cell-based, SK-MEL-5, single point, luciferase; SK-MEL-5 TRPM1 promoter luciferase, 24 h; inhibition, % at 12.5 µM; actives 0.83% (n = 330,000);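 active = mean inhibition across replicates of 60% or more, whatever share of single replicates reaches that level; inconclusive = some that reach 60%, reason not given; inactive = mean inhibition across replicates below 60%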
Numbers stand for hits; 0 = inactive; ? = inconclusive; - = not tested or not shown.

SMILES | LMP1 NFkB inh | MITF act | Wnt bcat act | esBAF inh | C2C12 statin | TRPM1 prom inh
O=C(C[C@@H]1CC[C@@H](NC(=O)C2CCC2)[C@H](CO)O1)NCc1ccccc1Cl | - | - | - | 0 | 0 | -
CC(C)c1ccc(/C=N/Nc2ccc(C(=O)O)cc2)cc1 | 0 | 0 | 0 | - | - | 69
O=C(c1cc(Cl)nc2ccccc12)N(Cc1nnc(-c2ccccc2Cl)o1)C1CC1 | 0 | 0 | 0 | - | - | 0
CCOC(=O)C1=C(C)N(C)C(=O)NC1c1c(OC)ccc2ccccc12 (configuration not stated) | 0 | 0 | 0 | 0 | 0 | 0
Cc1ccc(S(=O)(=O)Nc2ccc3c(c2)C(=O)N([C@@H](C)CO)C[C@H](C)[C@H](CN(C)Cc2ccc(C(=O)Nc4ccccc4N)cc2)O3)cc1 | - | - | - | 0 | ? | -
Cc1ccc(-n2ncc3c(NNC(=O)Cc4ccccc4)ncnc32)cc1 | 0 | 0 | 0 | - | - | 0
Cc1cccc(/C=N/n2c(C)nnc2C)c1 | 0 | 0 | - | 0 | 0 | 0
CCCc1cc(NCCCn2ccnc2)n2nc(C)c(-c3ccccc3)c2n1 | 0 | 0 | 32 | - | - | 0
CCC(C)Sc1nc2c(c(=O)[nH]c(=O)n2C)n1Cc1ccc(Cl)cc1 (configuration not stated) | 0 | 0 | - | 0 | 130 | 0
COc1ccc(S(=O)(=O)Nc2ccc3c(c2)C(=O)N([C@@H](C)CO)C[C@H](C)[C@H](CN(C)C(=O)NC(C)C)OCCCC[C@@H](C)O3)cc1 | - | - | - | 0 | - | -
O=C(N/N=C/c1ccccc1Cl)c1ccncc1 | 0 | - | 0 | 0 | 0 | 0
CC1Sc2ccc(C(=O)Nc3ncccc3O)cc2NC1=O (configuration not stated) | 0 | 0 | 0 | 0 | 0 | 0
Cc1nc(NC(=O)c2oc3ccccc3c2C)sc1C(=O)N(C)C | 0 | 0 | 0 | 62 | 0 | 0
Cc1cccc(C(=O)OCC(=O)Nc2ccc3c(c2)OCCO3)c1 | 0 | 0 | 0 | 0 | 0 | 0
Cc1nn(-c2ccccc2)c2c1CC(=O)Nc1ccccc1-2 | 0 | 0 | 0 | - | - | 0
O=[N+]([O-])c1cccc(S(=O)(=O)N2CCN(S(=O)(=O)N3CCOCC3)CC2)c1 | 0 | 0 | 0 | 0 | 0 | 0
CCN(CC)C1=CC(=O)OC12CCCCC2 | 0 | 0 | 0 | 0 | 0 | 0
N#Cc1cccc(NC(=O)COC(=O)Cn2nc(-c3ccccc3)oc2=O)c1 | 0 | 0 | 37.8 | 0 | 0 | 0
CCOC(=O)CSC1=C(C#N)C(C)C2=C(CCCC2=O)N1 (configuration not stated) | 0 | - | - | 62 | 0 | 0
COc1ccc(C/C(C)=N\NC(=O)c2c[nH]c3ccccc23)cc1OC | 0 | 0 | 39 | 0 | 0 | 0
C[C@@H]1CN([C@@H](C)CO)C(=O)Cc2cc(NS(=O)(=O)c3ccc(Cl)cc3)ccc2O[C@@H]1CN(C)Cc1ccc(-c2ccccc2)cc1 | - | - | - | 0 | 0 | -
O=C1CC(NS(=O)(=O)c2cccs2)CN1c1ccc(F)cc1 (configuration not stated) | 0 | 0 | 0 | 47.3 | 0 | 0
O=C(/C=C/c1ccc([N+](=O)[O-])s1)N1CCCCC1 | 0 | 0 | 0 | - | - | 89
CN(C)S(=O)(=O)c1cccc(COc2cccnc2[N+](=O)[O-])c1 | 0 | 0 | 0 | 0 | 0 | 0
CC(C)(C)c1ccc(-n2nc(C#N)c(Cl)cc2=O)cc1 | 0 | 0 | 0 | - | - | 98
SMILES | LMP1 NFkB inh | MITF act | Wnt bcat act | esBAF inh | C2C12 statin | TRPM1 prom inh
CC(C)c1cc(C(=O)Nc2cc(Cl)ccc2O)no1 | 0 | 0 | - | 55 | 0 | 0
O=C(N/N=C/c1ccccn1)c1cccc(NC(=O)c2ccccc2Cl)c1 | 0 | 0 | 0 | 0 | 0 | 0
Cc1occc1C(=O)Nc1ccc(Br)cc1F | 0 | 0 | ? | 46 | 0 | 0
Nc1cc(SCc2ccc([N+](=O)[O-])cc2)ncn1 | 0 | 0 | 36.7 | 0 | 0 | 0
Nn1c(SCc2ccccc2)nc2ccccc21 | 0 | ? | 0 | 54 | 0 | 0
CCCN1C(=O)C(O)(C/C(C)=N/O)c2ccccc21 (configuration not stated) | 0 | 0 | - | 0 | 125 | 0
COc1ccc(NC(=O)Nc2cccc3c2O[C@@H](CN(C)S(=O)(=O)c2ccc(F)cc2)[C@H](C)CN([C@H](C)CO)C3=O)cc1 | - | - | - | 0 | 0 | -
CC(NC(=O)COc1ccccc1)C(c1ccccc1)N1CCN(C)CC1 (configuration not stated) | 0 | 0 | - | 0 | 90.3 | 0
Cc1cc(N(C)C)ccc1N=Nc1ccc2ncccc2c1 | 0 | 0 | 42 | 0 | 0 | 0
Cc1ccc(-c2csc3ncnc(SCC(=O)Nc4nnc(C)s4)c23)cc1 | 0 | 0 | - | 0 | 0 | 0
COc1ccc(-c2nc(N)n[nH]2)cc1 | 0 | 0 | - | 0 | 0 | 0
